aSyn UTR act = Activators via SNCA 5'UTR binding, MLPCN; alpha-synuclein 5'UTR reporter, activators screen; activity score, % (tested at 7.5 µM), hits read low; 300,000 tested, 7.1% active; AID 1814, 2009; in the data active = activity score below about -60%
Active calls of the source: *. These entries were drawn from the full list.

SMILES | aSyn UTR act
COc1ccc(/C=N/Nc2nc(Nc3ccccc3)nc(N3CCCCC3)n2)cc1OC | -111*
N/C(=N\O)c1ccc(NC(=O)c2cccs2)cc1 | -81*
Cc1ccc(/C=N/Nc2ncnc3nc[nH]c23)cc1 | -63*
Nc1cc(-c2ccc(Cl)cc2)nn1-c1ccccc1 | -138*
CC(C)n1cnc2cc(NCc3ccccn3)ccc21 | -97*
O=C(Nc1ccc(-c2cn3c(n2)SCC3)cc1)c1ccc2c(c1)OCO2 | -87*
c1ccc(-c2noc(CCC3CCCC3)n2)cc1 | -121*
C(=N\N=C\c1cccs1)/c1cccs1 | -178*
O=C(CSc1nnnn1-c1ccccc1)c1ccco1 | -63*
Cc1ccc2[nH]c(SCC(=O)N3CCOCC3)nc2c1C | -110*
O=C(Nc1ccc2nc3n(c(=O)c2c1)CCCC3)c1ccccc1F | -67*
Clc1cc(Cl)c2nc(N3CCOCC3)sc2c1 | -156*
CCCCNC(=O)CCC(=O)Nc1ccc2nc(N3CCOCC3)cc(C)c2c1 | -87*
CCOC(=O)C1CCN(c2nnc(N3CCCC3=O)s2)CC1 | -66*
CNc1cc(CSc2ccc(Cl)cc2)nc(C)n1 | -118*
COc1ccc(C(=O)CNc2cccc(F)c2)cc1 | -101*
CNC[C@@H](Cc1ccccc1)NC[C@@H](CC1CCCCC1)NCCCc1ccccc1 | 125
COC(=O)c1ccc(N=Cc2c(C(F)(F)F)[nH][nH]c2=O)cc1 | -135*
COc1ccccc1OCc1ccc(C(=O)Nc2ccccc2F)cc1 | -75*
CCOc1ccc(NC(=O)c2[nH]c(C)c(C(C)=O)c2C)cc1 | -76*
COc1cc(C2NC(=S)NC(O)(C(F)(F)F)C2C(=O)c2cccs2)cc(OC)c1O (stereo unspecified) | -95*
Cc1cccc(C(=O)NC(=S)Nc2ccc(N3CCOCC3)cc2)c1 | -66*
Cc1cc(N2CCOCC2)n2ncc(-c3ccccc3Cl)c2n1 | -160*
CN(C)S(=O)(=O)c1cccc(NC(=O)c2ccc3c(c2)OCCO3)c1 | -119*
COC(=O)N/N=C\c1ccccc1OC/C=C/c1ccccc1 | -123*
SMILES | aSyn UTR act
CN1CCN(/N=C/c2ccc(N(c3ccccc3)c3ccccc3)cc2)CC1 | 71
O=C(c1ccco1)N1CCN(Cc2ccc(F)cc2Cl)CC1 | -158*
C#CCSc1nnc(-c2sc(-c3ccccc3)nc2C)n1C | -67*
COc1ccc(O)c(C(=O)c2cnn(-c3ccccn3)c2)c1 | -130*
Cc1cccc(NC(=S)NNC(=O)c2ccccc2Br)c1 | -129*
c1ccc(-c2cc3nccc(-c4ccccn4)n3n2)cc1 | -196*
[O-][n+]1onc2c3ccnnc3ccc21 | -119*
CC1=CC(=C2C(=O)c3ccccc3C2=O)C=C(C)N1Cc1ccco1 | -217*
Cc1cccc(-c2nc3cc(NC(=O)C4CCCO4)ccc3o2)c1 (stereo unspecified) | 72
CCCCNC(=O)c1cc(-c2ccc3c(c2)OCO3)on1 | -66*
O=C(Nc1cccc2cccnc12)c1ccc(Cl)cc1 | -76*
COc1ccc(-c2csc(Nc3cc(C)ccn3)n2)cc1OC | -236*
CCC1=[N+](CC(=O)c2ccc(C)cc2)CCn2cccc21 | -123*
Clc1ccc2c(c1)C(C1=NCCN1)c1ccccc1CS2 (stereo unspecified) | 79
Cc1cccc(N=Nc2c(O)[nH]c3ccc(Br)cc23)c1 | -72*
CCC(C)N1C(=O)S/C(=C/c2ccc(N3CCOCC3)cc2C)C1=O (stereo unspecified) | -167*
CCOc1ccc(CNc2nc3ccccc3n2C)cc1 | -125*
CC(=O)c1ccc(-c2nnc(CCC(=O)N3CCCC(C(=O)CC(C)C)C3)o2)s1 (stereo unspecified) | -157*
CC(C)c1ccc(/C=N/NC(=O)C2CCCC2)cc1 | -171*
O=C(Nc1ccc(Br)cn1)c1ccc(Br)s1 | -198*
COc1cccc(C2C(C#N)=C(N)OC(C(C)(C)C)=C2C#N)c1 (stereo unspecified) | -115*
O=C1c2ccccc2C(=O)N1CCc1ccccc1 | -70*
COc1ccc2nc(NC(=O)CSc3nc(SC)ns3)sc2c1 | -110*
Cc1cc(NC(=O)c2ccc(Br)c([N+](=O)[O-])c2)no1 | -81*
Cn1nc(-c2ccc(Cl)cc2)nc2c(=O)n(C)c(=O)nc1-2 | 110
SMILES | aSyn UTR act
COc1cccc(Cn2c(N)c(C#N)c3nc4ccccc4nc32)c1OC | 53
O=c1oc(-c2cccs2)nc2sc3c(c12)CCCCC3 | -90*
COc1ccc2c(Cl)c(C(=O)NC3CCS(=O)(=O)C3)sc2c1 (stereo unspecified) | -80*
CC1CCCN(C(=O)CSCC(=O)Nc2nc(-c3cccs3)cs2)C1 (stereo unspecified) | -76*
CC(=O)c1sc(NC(=O)c2cccs2)nc1C | -98*
O=S(=O)(Cc1cc(-c2ccccc2)no1)c1ccccc1 | -77*
Cc1ccc(COn2c(-c3ccc(Cl)cc3)nc3ccc([N+](=O)[O-])cc32)cc1 | -198*
CCn1cc(Cl)c(C(=O)Nc2ccc(OC)c(OC)c2)n1 | -66*
O=c1[nH]c2ccc(NCc3ccc(OCc4ccccc4Cl)cc3)cc2[nH]1 | -80*
CCC(=O)n1nc(-c2ccco2)nc1SCc1ccccc1 | -74*
COc1ccc(-c2cc(C(=O)NCc3cccs3)no2)cc1 | -170*
CN1CCN(c2ccc(NC(=O)CSc3ccccc3)cc2F)CC1 | -107*
COc1ccccc1NC(=O)c1ccc2[nH]c(C)c(C)c2c1 | -145*
COc1ccc(/C=C/C(=O)Nc2ccccc2C(F)(F)F)cc1 | -141*
COc1ccc(-n2ncc3c(N(C)C4CCCCC4)ncnc32)cc1 | 94
CNS(=O)(=O)c1ccc(NC(=O)Nc2cccc(F)c2)cc1 | -89*
O=C(Nc1ccc2c(c1)OCO2)c1cccc(Cl)c1 | -148*
CCOC(=O)c1ccc2[nH]c3c(c2c1)CCCCC3=O | -102*
Cc1ccccc1NCC(=O)N/N=C/C(Br)=C/c1ccccc1 | -66*
Cc1ccn2c(NCc3ccccc3)c(-c3cccs3)nc2c1 | -100*
Cc1ccc(-n2nnnc2CNC(=O)c2ccc([N+](=O)[O-])o2)cc1C | -98*
COc1cccc(/C=C/C(=O)c2ccc[nH]2)c1 | -305*
N#C/C(=C/c1ccncc1)c1nc2ccccc2s1 | -89*
Cc1ccc(Oc2ccc(Cl)cc2N)cc1 | -85*
Brc1ccc2nc(-c3c[nH]c4ccccc34)cn2c1 | -164*
SMILES | aSyn UTR act
CC(C)CC1c2[nH]c3ccccc3c2CCN1C(=O)c1cnccn1 (stereo unspecified) | -95*
COc1ccccc1NC(=O)C1=C(C)NC(=O)NC1c1ccccc1[N+](=O)[O-] (stereo unspecified) | -98*
COc1ccc(C(=O)N/N=C/c2sc3ccccc3c2O)cc1 | 84
O=C(O)c1ccc(-c2nc(-c3ccc(Cl)cc3Cl)cs2)cc1 | -179*
O=[N+]([O-])c1cc(-c2cnc3ccccc3n2)ccc1Oc1ccc(F)cc1 | -150*
O=C(CSc1nnc2ccc3ccccc3n12)N1CCOCC1 | -94*
COc1ccc(-c2csc(NC(=S)NC(=O)/C=C/c3ccco3)n2)cc1OC | 63
C[C@@H]1CC=C[C@H]2[C@H]1C(=O)N(Cc1ccccc1)[C@H]2c1ccc(-c2cc3ccccc3s2)cc1F | -138*
COc1c(OC(C)=O)ccc(/C=C/c2ccc3ccccc3n2)c1[N+](=O)[O-] | -209*
CC(Oc1ccc(Cl)cc1Cl)C(=O)Nc1cccc(O)c1 (stereo unspecified) | -62*
O=C(COC(=O)c1cccs1)c1ccc2ccccc2c1 | -121*

Assay outcomes (PubChem BioAssay)
